Source: PubChem
3T3 cytotox: kills NIH 3T3 cells. NIH 3T3 viability, CellTiter-Glo ATP luminescence, 48-72 h. Potency, µM (top dose mostly 96.7 µM), inactives show at the top dose activity change, negative = cytotoxicity, actives largely listed as inhibitors. actives 4.3% (n = 94,000); note: nearly all actives have a fitted effect of over 55% in size
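ATP-dependent luminescence (CellTiter-Glo) served as the viability signal for NIH 3T3 cells treated with compound for 48 or 72 hr at 37 °C.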
HEK293 tox: kills HEK 293 cells; AID 1345083; actives 6.6% (n = 94,000); Potency, µM (highest dose often 115 µM), inactives show at the highest dose activity change, negative = cytotoxicity, most hits filed as inhibitors; HEK 293 viability, ATP luminescence (CellTiter-Glo), 48-72 h; note: nearly all actives have a fitted effect of over 60% in size
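250 HEK 293 cells/well; compound by pintool; incubated 48 or 72 hr at 37 degree Celsius; CellTiter-Glo added, 10 min RT, luminescence imaged.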
NPR1 antag: human Npr1 receptor antagonism; actives 1.6% (n = 76,000); Potency, µM (series often up to 46.3 µM), for inactives: at the highest dose activity change, negative = inhibition, actives largely listed as inhibitors; HEK293 hNpr1 GloSensor cGMP, ANP-stimulated luminescence; P16066; AID 1347048; calls by dose curve; note: nearly all actives have a fitted effect of over 60% in size
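Compound pre-incubated 30 min at room temperature on GloSensor-loaded HEK293 cells stably carrying hNpr1 and the pGS-40F cGMP biosensor. Stimulation uses hNppA at 0.1 nM final; luminescence is taken at baseline and 20 min post-agonist.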
Luciferase inh: inhibitors of firefly (Photinus pyralis) luciferase. P08659. purified P. pyralis luciferase, luminescence, biochemical. Potency, µM (doses to about 115 µM), most hits filed as inhibitors. actives 2.5% (n = 76,000). AID 1347043; note: nearly all actives have a fitted effect of over 65% in size
Target sequence (P08659 whole entry, looked up): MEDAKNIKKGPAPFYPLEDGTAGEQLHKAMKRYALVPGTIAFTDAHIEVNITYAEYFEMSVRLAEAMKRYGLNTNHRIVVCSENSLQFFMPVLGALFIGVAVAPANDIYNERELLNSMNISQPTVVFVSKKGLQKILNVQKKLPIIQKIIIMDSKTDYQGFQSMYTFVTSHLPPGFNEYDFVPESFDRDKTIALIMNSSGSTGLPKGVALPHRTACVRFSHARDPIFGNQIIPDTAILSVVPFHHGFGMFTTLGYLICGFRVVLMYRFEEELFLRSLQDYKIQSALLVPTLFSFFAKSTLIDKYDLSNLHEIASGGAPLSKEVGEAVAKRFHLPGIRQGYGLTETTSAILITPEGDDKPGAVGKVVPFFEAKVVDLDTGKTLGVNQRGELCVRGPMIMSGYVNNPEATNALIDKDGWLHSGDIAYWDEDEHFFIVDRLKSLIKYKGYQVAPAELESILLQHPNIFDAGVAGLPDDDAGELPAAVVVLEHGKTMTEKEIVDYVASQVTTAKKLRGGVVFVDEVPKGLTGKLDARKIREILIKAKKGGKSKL
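Inhibitors were tested against purified firefly luciferase in a biochemical, low-substrate format (both substrates at 10uM) and luminescence measured with a CCD imager.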
The depositor's hits bear a star; i = inactive; ? = inconclusive; . = no result given; ! = a repeat was not active; [ ] = another dose, or the depositor's remark. Most compounds without a hit are left out; they make up all but 11% or so of the library. Unless noted, calls come from the whole dose curve; as a rule, active = well fitted curve in the direction sought with a large enough effect; inconclusive = small, poorly fitted or top-dose-only effect, or another doubt; inactive = no such curve, though single readings can be large; an effect the other way counts as inactive or inconclusive. % is set by controls: 0 for no effect and ±100 for the full control effect; potency is the fitted concentration of half-maximal effect.

SMILES | 3T3 cytotox | HEK293 tox | NPR1 antag | Luciferase inh
c1csc(CN2Cc3[nH]cnc3C[C@H]2c2nc(-c3ccncc3)no2)c1 | ? | ? | -27.8%[70.6 µM] | i
c1cnc2nc(-c3ccsc3)[nH]c2c1 | ? | 126µM*! | 3.1%[70.6 µM] | ?
CCOc1ccc(NC(=O)c2ccc3c(c2)N(C)C2CCCCN2C3=O)cc1 (stereo not drawn) | ? | ? | -0.8% | ?
O=c1n(-c2ccc(F)cc2F)nc2n1CCN(Cc1ccccc1)C2 | 6.31µM* | 3.16µM* | 26.0% | ?
CCOc1ccccc1CN1CCN(c2ncnc3[nH]ccc23)CC1CCO (stereo not drawn) | ? | ? | 4.2% | i
O=C1N(CCc2ccccc2)CCOC12CCN([S+](=O)([O-])c1cccnc1)CC2 | 25.1µM* | -23.4%[172 µM] | 5.7%[70.6 µM] | i
O=C(NC1CCCC1)c1ccc(-c2ccc(N3CCSCC3)nc2)cc1 | -3.0% | ? | 3.2% | i
O=C(O)CCC(=O)N[C@H]1CCN2C(=O)c3cc(/C=C/c4ccccc4)ccc3NC(=O)[C@H]12 | -18.8%[174 µM] | -24.3%[172 µM] | -7.5%[70.6 µM] | ?
O=C(Nc1cccc2ccccc12)O[C@@H]1CO[C@H]2[C@@H]1OC[C@@H]2NC(=S)Nc1cccc2ccccc12 | ? | ? | -3.0% | i
CC(C)C[C@@H]1N[C@H](C(=O)N2CCOCC2)Cc2cn(Cc3ccccn3)c3cccc1c23 | ? | 100µM* | -5.2%[70.6 µM] | i
Fc1ccccc1-c1nnc([C@H]2CCN(Cc3cccc(OC(F)(F)F)c3)C2)o1 | ? | 112µM* | -1.3%[70.6 µM] | i
Cc1cc2nc3n(c(=O)c2n1CC(=O)Nc1cccc(C#N)c1)CCCC3 | -11.1% | 4.7% | -7.6% | i
Cn1cnnc1CC1CCN(c2ncc(C(F)(F)F)cc2Cl)CC1 | -24.5% | ? | 3.6% | i
Clc1ccccc1CNC[C@H]1Cn2cc(-c3ccccc3)nc2CO1 | ? | 100µM* | -17.4%[70.6 µM] | 56.2µM*
COc1ccc(-c2cc3c(=O)n(CCNC(=O)c4cccc5[nH]ccc45)ccn3n2)cc1 | ? | 31.6µM* | -22.2% | 6.31µM*
COc1cccc(-c2ccc3onc(C)c3n2)c1 | ? | ? | 0.0%[70.6 µM] | ?
Cc1oc2ccn(Cc3ccccc3F)c(=O)c2c1C(=O)NCc1cc(F)cc(F)c1 | ? | 35.5µM* | -4.3% | i
O=C(c1ccc2nc[nH]c2c1)N1CCCN(c2cc(-c3ccc(Br)cc3)[nH]n2)CC1 | -25.4% | ? | -16.7% | i
O=C1NC(=NC2CCCCC2)C2(CCCN(CC3CC3)C2)N1c1cccnc1 (stereo not drawn) | ? | -28.4% | . | .
COc1ccc(-c2noc(Nc3cc(C)cc(C)c3)n2)cc1 | ? | ? | -10.1% | ?
CN1CC(=O)N(C2CCCNCC2)Cc2c1ncnc2N1CCC(O)C1 (stereo not drawn) | i | i | . | .
O=C(NC1CCN(c2cc(-c3cccs3)[nH]n2)C1)c1cccc(Cl)c1 (stereo not drawn) | ? | 39.8µM* | -9.3% | i
CC(C)(C)OCC(O)CN1CCC(=O)N(CC2CC2)Cc2ccccc21 (stereo not drawn) | -21.0% | ? | . | .
CCN1c2cc(C(=O)N3CCN(c4ccccc4)CC3)ccc2C(=O)N2CCCCCC21 (stereo not drawn) | -23.2% | 28.2µM* | 0.0% | i
COc1ccccc1-c1cc(C(=O)NCc2cccs2)nn2cnnc12 | -30.0% | -20.7% | . | .
SMILES | 3T3 cytotox | HEK293 tox | NPR1 antag | Luciferase inh
Cc1ccc(S(=O)(=O)N2CCC(Oc3ncccc3C(=O)N3CCOCC3)C2)cc1 (stereo not drawn) | -10.8% | -1.2% | 0.0% | i
CCOc1ccc2c(n1)CCN(C(=O)c1nn(C)c3ccccc13)C2 | -13.0% | -4.6% | 4.9% | i
COCCC(=O)N1CCCC(n2c(C)cnc2C2CC2)C1 (stereo not drawn) | -1.2% | -0.6% | . | .
CSc1ccc(-c2cccc(CN3CCC(N[S+](=O)([O-])c4ccccc4)CC3)c2)cc1 | 15.8µM* | 28.2µM* | . | .
CC1(Cc2ccc3c(c2)OCO3)CCCN(C(=O)c2cncc(Cl)c2)C1 (stereo not drawn) | ? | 31.6µM* | -4.7% | i
COc1ccccc1C(=O)NC1CCCN(Cc2cccc(-c3ccc(C)c(Cl)c3)c2)C1 (stereo not drawn) | ? | 39.8µM* | . | .
COc1ccc(-c2ccc3ncn(C)c(=O)c3n2)cc1OC | 35.5µM* | ? | -0.4%[70.6 µM] | i
COc1ccc(CN2CC3(CCN(C(=O)Nc4ccc(OC)c(OC)c4)CC3)C2=O)cc1 | -22.9% | ? | -24.0% | i
